This is a sample that favours compounds with a hit; in the whole collection about 3.7% have one here.
MazF activator – activators of E. coli MazEF toxin-antitoxin RNase | P0AE70 | FAM/BHQ RNA-DNA oligo cleavage fluorescence, 5 h | activation, % at 20 µM | 350,000 compounds, 0.32% hits | AID 504720; in the data active = activation above about 50%
Target sequence (P0AE70 whole entry, looked up): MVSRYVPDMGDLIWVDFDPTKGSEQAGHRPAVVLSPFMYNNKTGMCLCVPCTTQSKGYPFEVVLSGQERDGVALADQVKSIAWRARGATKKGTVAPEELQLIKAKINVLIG
Anthrax LF prot – anthrax lethal factor protease inhibition | 360,000 compounds, 0.12% hits | inhibition, % at 10 µM | multiplex microsphere protease cleavage assay, LF | P15917
BoNT A protease – blocks Botulinum neurotoxin A light chain protease; multiplex microsphere protease substrate cleavage, flow cytometry; 360,000 compounds, 0.17% hits; inhibition, % at 10 µM; AID 588499
BoNT F protease – BoNT F light chain protease inhibition. 360,000 compounds, 0.22% hits. AID 588497. inhibition, % at 10 µM. Multiplex microsphere protease cleavage assay, flow cytometry; in the data active = inhibition above about 35%, passing the limit was not always enough; inconclusive = no clear call, values can overlap the other calls
Autofluor counter – counter-screen for toxin protease inhibitors: compound fluorescence; compound autofluorescence counterscreen, microsphere flow cytometry; stronger effect = higher value; fluorescence intensity (concentration not given with the values); 360,000 compounds, 3.1% hits; AID 624483; in the data active = fluorescence intensity above about 16000; inconclusive = no clear call, values can overlap the other calls
A number is an active result; i = inactive; ? = inconclusive; nt = not tested or not shown. Rule as the data show it, unless noted: active = inhibition above about 30%; inconclusive = no clear call, values can overlap the other calls; inactive = below that.

SMILES	MazF activator	Anthrax LF prot	BoNT A protease	BoNT F protease	Autofluor counter
O=C(c1cc(C2CC2)nc2ccccc12)N1N=C(C(F)F)CC1(O)C(F)F (stereo unspecified)	i	i	i	i	18689
COc1ccc(C2=NN(C(=O)c3cccc([N+](=O)[O-])c3)C(c3cccc([N+](=O)[O-])c3)C2)cc1 (stereo unspecified)	i	i	i	i	19134
COc1ccc2oc(C(=O)OCC(=O)N(C)CC(=O)Nc3ccc(C)cc3)c(C)c2c1	i	i	i	i	i
Cc1oc2ccc(O)c(CN3CCOCC3)c2c1C(=O)c1ccc(Cl)cc1	i	i	i	i	23586
O=C(Nc1cccc(F)c1)c1ccc(Br)o1	i	i	i	i	i
COCCNC(=O)c1c(NC(=O)c2ccco2)n(Cc2ccccc2)c2nc3ccccc3nc12	i	i	i	i	i
Cc1nn(CC(=O)Nc2ccc(C(=O)N(C)C)cc2)c(=O)c2ccccc12	i	i	i	i	19106
Cc1nnc(-c2cccc(Br)c2)c2cn(-c3ccccc3Cl)nc12	i	i	i	i	26146
O=C(Nc1cccc(OC(F)(F)F)c1)c1ccc(Br)o1	i	i	i	i	16998
O=C(NCc1cccs1)N[C@@H](Cc1ccccc1)C(=O)O	i	i	i	i	i
Cc1nn(C)c(=O)n1-c1ccc(Oc2ccccc2)cc1	i	i	i	i	21312
CC(=O)Nc1ccccc1C	i	i	i	i	i
C=CCOc1c(CNc2ccc(C(=O)O)cc2)cccc1OCC	i	i	?	i	19846
O=C(NCc1ccccc1)C(C(=O)c1ccc(F)cc1)n1ccccc1=O (stereo unspecified)	i	i	i	i	i
CCOc1cccc2cc(C(=O)N3CCN(C/C=C/c4ccccc4)CC3)c(=O)oc12	i	i	?	i	16172
CCc1nc2ccc(C(=O)NCCC(C)C)cn2c1N(CC)CCOC	nt	i	i	i	i
COc1nnc(-c2ccc(N3CCCCC3)c(NC(C)=O)c2)c2ccccc12	i	i	?	i	19145
CC(C)=CCC/C(C)=C/CNC(=O)C[C@H]1C[C@H](C(=O)N2CCOCC2)[C@@]2(C)c3[nH]c4cc(-c5ccco5)ccc4c3CCN2C1=O	i	i	i	i	i
CCCCN1C(=O)c2ccccc2C1C(=O)NC1CCCC1 (stereo unspecified)	i	i	i	i	22700
Nc1nc2ccccc2n1S(=O)(=O)c1ccc(Cl)cc1	nt	i	i	i	i
C=CCNC(=O)COc1ccc(Br)cc1Cl	i	i	i	i	20768
CC1CCCN(c2oc(-c3cccc4ccccc34)nc2C#N)C1 (stereo unspecified)	i	i	i	i	17536
COc1cc2c(cc1OC)CN(CC(=O)Nc1ccc(S(=O)(=O)N(C)C)cc1)CC2	i	i	i	i	i
CCCCn1c(O)c(C(CC)=NCCCN(C)C)c(=O)[nH]c1=O	i	i	i	i	16159
CCOC(=O)N1CCN(C(=O)C(CC(C)C)NS(=O)(=O)c2ccc(C)cc2)CC1 (stereo unspecified)	i	i	i	i	i
SMILES	MazF activator	Anthrax LF prot	BoNT A protease	BoNT F protease	Autofluor counter
Clc1ccc(SCc2nc3ccccc3[nH]2)cc1	i	i	?	i	21863
CCOc1cc(C(=O)N2CCN(C/C=C/c3ccccc3)CC2)cc(OCC)c1OCC	i	i	i	i	i
COc1cccc(N=c2oc3ccc(OC)cc3cc2-c2nc3ccccc3[nH]2)c1	i	i	i	i	i
CCSc1nnc(NC(=O)CSc2nnc(Cc3cccn3C)n2CCc2ccccc2)s1	i	i	?	i	20173
Cc1ccc(NC(=O)c2csc(-c3ccccc3)c2C)cc1	i	i	i	i	23926
C=CCn1c(CCC)nc2ccccc21	i	i	i	i	i
C=CCn1c(SCC(=O)Nc2cccc3ccccc23)nnc1-c1cnccn1	i	i	i	i	16132
O=C(CN1C(=O)c2ccccc2S1(=O)=O)N1CCCCC1	i	i	i	i	i
Cc1cc(NC(=O)CSc2nc3ccccc3n2CC(=O)N2CC(C)CC(C)C2)no1 (stereo unspecified)	i	i	?	i	23778
CCn1c(=O)cc(SCC(=O)Nc2ccc3c(c2)OCCO3)c2ccccc21	i	i	i	i	20714
COc1ccc(NS(=O)(=O)c2cc(C(=O)N3CCN(C/C=C/c4ccccc4)CC3)ccc2C)cc1	i	i	i	i	i
CC1CCN(CCCCOc2ccccc2F)CC1	i	i	i	i	i
Cc1ccc(S(=O)(=O)c2c(N)n(NC(=O)C3CC3)c3nc4ccccc4nc23)cc1	i	i	i	i	16643
COc1ccccc1N1CCc2c(C)nc3c(OC)cccc3c21	i	i	i	i	22775
CC1CCN(S(=O)(=O)c2cc(Br)cc(C(=O)NC3=NCCS3)c2)CC1	i	i	i	i	24164
CC(=O)c1ccc(S(=O)(=O)Nc2ccc(-n3c(C)nc4ccccc4c3=O)cc2)cc1	i	i	i	?	?
CCCC(=O)n1nc(-c2cccnc2)nc1N	i	i	?	i	23837
CCOC(=O)CSCC(=O)Nc1cc(C)ccc1C	i	i	i	i	26149
O=C(CCN1CCN(c2ccccc2)CC1)c1ccc(Br)cc1	i	i	i	i	i
COC(=O)c1ccccc1NC(=O)C1CCC(=O)N1S(=O)(=O)c1ccc(C)cc1 (stereo unspecified)	i	i	?	i	16363
Cc1cc(C)cc(NC(=O)CSc2nnc(-c3ccccc3Br)o2)c1	i	i	i	i	21943
COc1ccc(C(=O)Nc2cc([N+](=O)[O-])ccc2N2CCN(C)CC2)cc1	i	i	i	i	19500
O=Cc1ccc(N2N=C(c3ccccc3)CC2c2ccccc2)cc1 (stereo unspecified)	i	i	41.5	53.1	i
Cc1nnc(NC(=O)C2CSC3(C)CCC(=O)N23)s1 (stereo unspecified)	i	nt	nt	nt	nt
COc1cccc(OCc2nnc(SCc3cc(=O)[nH]c4ccccc34)o2)c1	i	i	i	i	i
SMILES	MazF activator	Anthrax LF prot	BoNT A protease	BoNT F protease	Autofluor counter
CCOC(=O)/C(=N\Nc1ccc(C(C)=O)cc1)c1csc(Nc2ccccc2)n1	56	i	i	i	i
O=C(Cc1cccs1)N1CCC(c2nc3c(nnn3Cc3ccccc3)c(=O)[nH]2)CC1	i	i	i	i	20008
O=C(c1ccc(Cl)cc1)c1oc2ccccc2c1CS(=O)(=O)c1ccccc1	i	i	i	i	22160
O=S(=O)(Cc1ccccc1)Nn1cnnc1	i	i	i	i	22495
CCOc1ccccc1CNC(=O)C1CCC(=O)N1C(C)C (stereo unspecified)	i	i	i	i	22457
Cc1ccccc1N=C1SCCN1C(=O)CN1C(=O)NC2(CCCC2)C1=O	i	i	i	i	i
CCOC(=O)CSc1nc(-c2ccccc2)nc2ccc(F)cc12	i	?	?	i	?
CNc1ncnc(Sc2nc(N)nc3nc[nH]c23)c1[N+](=O)[O-]	i	i	i	i	i
Cc1ccc2cc(-c3noc(C4CCCCC4)n3)c(=O)[nH]c2c1	i	i	i	i	i

Screening results deposited in PubChem BioAssay by several laboratories.
